# Compound activity from PubChem BioAssay.
# LANA-H2B inh – blocks KSHV LANA binding to histone H2A/H2B; inhibition, % (no concentration beside the values); 320,000 tested, 0.6% active; cell-free LANA-H2A/H2B peptide, fluorescence polarization; AID 2629; in the data active = inhibition mostly above about 10%, no sharp cut-off; inactive = mostly below about 6.7%
# A3A deaminase – human APOBEC3A DNA deaminase inhibition; inhibition, % at 20 µM; P31941; 330,000 tested, 0.41% active; recombinant A3A, FAM/TAMRA ssDNA deamination fluorescence;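 active = at least 40% inhibition at 20 µM here, with at most 30% in a related deaminase screen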;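 note: plate controls were A3A with DMSO for no effect and wells lacking A3A enzyme for full effect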
# A3G deaminase – inhibitors of human APOBEC3G DNA deaminase; Q9HC16; recombinant A3G, ssDNA deamination FAM/TAMRA fluorescence; inhibition, % at 20 µM; 330,000 tested, 0.28% active; AID 493012;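 active = inhibition of at least 40% at 20 µM, with no more than 30% in the related APOBEC3A deaminase screen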;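 note: plate controls were DMSO wells with A3G for no effect and wells lacking A3G enzyme for full effect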
# HDAC3 inh – blocks human histone deacetylase 3. recombinant HDAC3, fluorogenic peptide/trypsin coupled, fluorescence. inhibition, % at 8.3 µM. 320,000 tested, 0.15% active. AID 2718; in the data active = inhibition above about 26%, passing the limit was not always enough
# Target sequence (O15379 whole entry, looked up): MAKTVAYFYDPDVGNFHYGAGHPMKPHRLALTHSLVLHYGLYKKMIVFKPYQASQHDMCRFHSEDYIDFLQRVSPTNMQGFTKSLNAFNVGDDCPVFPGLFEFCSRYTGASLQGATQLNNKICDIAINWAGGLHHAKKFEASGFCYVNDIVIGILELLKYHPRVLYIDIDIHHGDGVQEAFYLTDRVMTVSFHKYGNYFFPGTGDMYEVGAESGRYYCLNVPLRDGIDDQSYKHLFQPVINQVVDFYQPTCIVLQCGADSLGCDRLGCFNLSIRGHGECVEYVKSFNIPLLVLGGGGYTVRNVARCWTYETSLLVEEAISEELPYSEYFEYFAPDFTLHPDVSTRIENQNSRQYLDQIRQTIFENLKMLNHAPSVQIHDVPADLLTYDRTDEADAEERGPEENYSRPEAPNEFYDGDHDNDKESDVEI
# APOBEC3A confirm – APOBEC3A (human) deaminase inhibition, confirmed. shares compounds with A3A deaminase. recombinant A3A, ssDNA deaminase UDG fluorescence assay. inhibition, % at 20 µM. 1,400 tested, 63% active. AID 493151;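 active = inhibition reaching a set limit, 80% of the first screen's cutoff, at 20 µM in any replicate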;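 note: plate controls were DMSO wells with A3A for no effect and wells lacking A3A enzyme for full effect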
# UDG A3A counter – UDG inhibition in APOBEC3A counter-screen; shares compounds with A3A deaminase; UDG counterscreen, FAM/TAMRA uracil oligo fluorescence; inhibition, % at 20 µM; 1,000 tested, under 10 active; call rule not given here
# Numbers without * were called inactive; ? = inconclusive; . = no result shown; ! = repeats disagree. Most compounds without a hit are left out; they make up all but 1.4% or so of the library.
SMILES,LANA-H2B inh,A3A deaminase,A3G deaminase,HDAC3 inh,APOBEC3A confirm,UDG A3A counter
Cc1onc(-c2ccccc2Cl)c1C(=O)Nc1ccc(Cl)cn1,1,60*,16,-2,1,.
COc1ccc(-c2cc(C)no2)cc1S(=O)(=O)NCc1ccc(OC(C)C)cc1,0,-2,-5,-6,.,.
CC1(C)CC(C(N)=S)CCO1 (stereo not given),-4,0,0,4,.,.
O=C(Oc1ccc(-c2cnc3ccccc3n2)cc1)c1ccco1,3,-2,-7,-3,.,.
C[C@H](NC(=O)c1ccccc1Cl)C(=O)NCc1cccs1,2,59*,5,4,5,.
COc1ccc(Cc2nnc(NC(=O)C3CC(=O)N(c4ccccc4)C3)s2)cc1OC (stereo not given),-1,4,-6,0,.,.
Cc1ccc(CNC(=O)COc2cc(O)c3c(c2)OC(C)(C)CC3=O)cc1,-2,2,4,1,.,.
N#Cc1c(SCC(=O)Nc2nc3ccc(Br)cc3s2)sc2c(O)cc(=O)[nH]c12,2,43*,27,6,39*,-4
CC1CCCC(NC(=O)NC(=O)COC(=O)c2ccc(O)cc2O)C1C (stereo not given),.,85*,5,.,33*,-2
CN(C)c1cccc(NC2=CC(=[N+]3CCOCC3)CC(C)(C)C2)c1,0,41*,18,3,18,.
O=C(Nc1ccc(C(=O)c2ccccc2)cc1)c1ccccc1,5,3,-1,0,.,.
O=C(Cn1c(=O)n(CCC(=O)N2CCCCC2)c(=O)c2sccc21)NCc1ccccc1,-9,1,-5,-4,.,.
O=C(COc1ccccc1/C=C1/NC(=O)NC1=O)Nc1ccccc1,1,46*,10,2,68*,-4
Cc1ccc(CSc2ncn(-c3ccccc3)n2)cc1,-3,41*,10,-4,2,.
O=C1NC[C@H](c2ccccc2)OC(=O)[C@H](Cc2ccc(F)cc2)C/C=C\C[C@H]1CC(=O)N(CCO)Cc1ccccc1,6,-1,-10,12,.,.
Cc1cccc(C(=O)Nc2ccc(S(=O)(=O)N3CCOCC3)cc2C)c1,3,43*,13,-1,52*,-1
C=CCn1c(SCC(=O)OCc2ccccc2)nc2c1c(=O)n(C)c(=O)n2C,-1,-2,-4,2,.,.
O=C(NCCN1CCOCC1)c1ccc(Cl)cc1[N+](=O)[O-],0,46*,-6,-2,10*,-1
CC1CCCCC12NC(=O)N(CC(=O)NCCc1ccc(S(N)(=O)=O)cc1)C2=O (stereo not given),1,18,-9,-1,.,.
CCN1/C(=C2\C(=O)N(c3ccccc3)N=C2C)C=Cc2cc(C)ccc21,2,49*,18,0,21,.
O=C(c1ccc(N2CCCC2)c([N+](=O)[O-])c1)N1CCN(S(=O)(=O)c2ccccc2)CC1,.,1,0,.,.,.
O=C(CSc1nccc(=O)[nH]1)N1N=C2/C(=C/c3ccco3)CCCC2C1c1ccco1 (stereo not given),7,46*,27,0,34*,0
COc1ccc2c(c1)[N+](C)(C)C(C)(C)C=C2C,-10,56*,10,.,82*,4
CCOC(=O)c1cc(-c2ccccc2)sc1NC(=O)C(C)C,0,-5,-8,1,.,.
CC1=CC(C)C(CN(CCC[N+](C)(C)C)C(=O)Nc2ccccc2)C(C)C1 (stereo not given),6,58*,25,3,28*,-2
SMILES,LANA-H2B inh,A3A deaminase,A3G deaminase,HDAC3 inh,APOBEC3A confirm,UDG A3A counter
Cc1nnc(SC(C)C(=O)Nc2nccs2)s1 (stereo not given),2,71*,5,1,13,.
O=C(Cn1cnc2scc(-c3ccc(F)cc3)c2c1=O)N1CCOCC1,-7,-9,-9,2,.,.
Cc1ccc(S(=O)(=O)/N=C2/NC(=O)/C(=C/c3ccc(Br)o3)S2)cc1,2,52*,-6,8,-5,1
O=C(O)Cc1ccc(S(=O)(=O)N2CCCC2)s1,2,49*,7,-3,51*,-2
C[N+]1(CCCCCCC(=O)/C=N/O)CCCCCC1,-8,42*,27,8,61*,0
CCOc1cc(/C=C(\C#N)C(=O)NCC2CCCO2)ccc1OCC(N)=O (stereo not given),1,51*,13,0,43*,-2
CCc1nc2ccccc2c(C(=O)OCc2nc3ccccc3c(=O)[nH]2)c1C,-4,0,-5,-1,.,.
COc1ccccc1OC(C)C(=O)N1CCC(Cc2ccccc2)CC1 (stereo not given),0,55*,5,2,47*,-2
Cc1ccc(N(C)C(=O)n2cnc3ccccc32)cc1,6,52*,-6,11,-1,-3
Cc1oc(=O)cc(OCc2ccccc2)c1C,.,-1,2,.,.,.
CCOC(=O)c1ccc2c(c1)[n+](CC)c(C)n2-c1ccccc1,3,75*,26,1,85*,2
Cc1ccccc1NC(=O)CC1SC(=O)N(c2ccccc2)C1=O (stereo not given),4,3,4,8,.,.
CC(C)CCNC(=O)c1cc(-c2ccco2)nc2ccccc12,2,-1,0,-16,.,.
O=C(Nc1nc(-c2ccco2)c(-c2ccco2)s1)C1CC(=O)N(c2ccc3c(c2)OCCO3)C1 (stereo not given),6,49*,27,6,37*,-4
Cn1c2ccccc2c(=O)c2ccc(-c3ccc4c(c3)OCO4)cc21,9,-2,-10,9,.,.
O=C(NC(CC(=O)N1CCN(c2ccccc2O)CC1)c1ccccc1)c1ccccc1Cl (stereo not given),-6,-3,-2,-1,.,.
O=C1CCc2cc(NS(=O)(=O)c3ccc(Br)cc3)cc3c2N1CC3,1,-2,-6,2,.,.
Cc1cc(C)n2nc[n+](C)c2n1,19*,53*,22,7,39*,-2
Cn1c(CC(=O)NNC(=O)c2ccccc2[N+](=O)[O-])nc2ccccc21,.,-4,-11,.,.,.
COc1cc(NC(=O)CN2C(=O)NC(CC(C)C)C2=O)cc(OC)c1OC (stereo not given),1,-3,-9,-7,.,.
O=C(Nc1nnc(SCc2c(Cl)cccc2Cl)s1)C1CC(=O)N(c2ccc3c(c2)OCCO3)C1 (stereo not given),1,64*,21,8,23,.
O=C(Oc1ccc(=O)n(-c2ccccc2)n1)c1ccc(F)cc1,4,0,-8,?,.,.
CC1(C)CC(N2CCCC2)=CC(=[N+]2CCCCCC2)C1,8,62*,26,10,68*,0
CCN(CC(=O)Nc1ccc(NC(C)=O)cc1)C(=O)c1ccc2c(c1)OCCO2,4,-1,-7,-1,.,.
Nc1ccc(Nc2ccccc2)c(S(=O)(=O)O)c1,4,67*,18,-25,57*,-1
Cc1cc(-c2ccccc2)nc2c(Br)c(C(=O)O)nn12,0,42*,23,-9,40*,-2
Cc1ccc(-n2c(N)c(C(=O)N3CCOCC3)sc2=S)cc1,-1,8,40,-4,.,.
